# Laboratory results published in PubChem BioAssay (NCI).
# “And” between values parts separate entries of the source, which are not always exact repeats. Identical values can stand only once. This is part of a sample that, as a whole, favours compounds with a hit. Of some 83,000 tested, about 20% had one in any assay.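 Negative percent growth values reflect cell death: -40 means 40% of the cells present at the start died, and -100 means all died.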 Unmarked numbers belong to inactive results. The source made the active and inactive calls. The calls were made as follows: active = growth percent below 10; inactive = the rest.
# Test system: MDA-MB-468 breast
# Test: NCI-60 one-dose screen, 48 h (100 = growth as untreated, 0 = no growth, -100 = all killed)
# Details: 10 µM unless noted
row,SMILES,growth
1,CCCCCCCCCCCC(=O)OC(C)C(=O)Nc1ccccc1 (stereo not given),111%
2,Cc1cc(C)c(-c2c(N)cc(Br)cc2Br)c(N)c1,-17.1% (active)
3,CCN(CCO)CC(C)Nc1ccc([N+](=O)[O-])c2sc3ccccc3c(=O)c12 (stereo not given),21%
4,O=C1C(OCCOc2ccccc2)=C(OCCOc2ccccc2)C(=O)c2ccccc21,72.9%
5,COc1cc2c3c(n(CCCNC4CCC4)c(=O)c2cc1OC)-c1cc2c(cc1C3=O)OCO2,30.6%
6,COc1ccccc1NC(=O)c1ccc(/C=C/C(=O)c2nccn2C)cc1,-40.7% (active)
7,O=c1c(O)cccn1CCCNCCCN(CCCn1cccc(O)c1=O)CCCn1cccc(O)c1=O,109%
8,COc1cc(/C=C2\COc3ccc(-c4ccccc4)cc3C2=O)cc(OC)c1,69.3%
9,CCc1ccc2c(c1)N(CCO)C1=C(C(=O)OC1)C2c1cccc(Cl)c1 (stereo not given),20.1%
10,Cc1ccc(-c2nc3nc(-c4ccc(Cl)cc4)nc(N4CCCNCC4)c3o2)cc1,-54.2% (active)
11,Cc1c(N)ccc(-c2ccc(N)c(C)c2S(=O)(=O)O)c1S(=O)(=O)O,115%
12,S=c1nc2[nH]c3ccccc3c2n[nH]1,109%
13,Fc1cccc(Cl)c1/C=N/Nc1nc(N/N=C/c2c(F)cccc2Cl)nc(N2CCCCC2)n1,-14.2% (active)
14,CCOC(=O)CNP(=O)(OC[C@@H](Cc1ccccc1)NC(=O)c1cc2ccccc2s1)Oc1ccccc1 (stereo not given in full),-5% (active)
15,O=C1CC(=O)N2CSCN(C(c3ccccc3)c3nc4ncncc4[nH]3)C2=N1 (stereo not given),102%
16,CCOC(=O)c1c(C(=O)c2cn(C)c3ccc(Br)cc23)c(-c2cn(C)c3ccc(Br)cc23)n(NC(=O)OC(C)(C)C)c1C,41.5% [100 µM]
17,O=C(NCCO)Nc1ccc(-c2nc(N3CCOCC3)c3cccn3n2)cc1,-24.2% (active)
18,c1ccc2c(c1)CCN(NCCN1CCCC1)C2,109%
19,C=C1C(=O)O[C@H]2[C@H]1CC/C(COC(=O)/C=C\C(=O)NCc1ccc(Cn3c(=O)sn(-c4ccc(OC)cc4)c3=O)cc1)=C\CC[C@@]1(C)O[C@@H]21,-81.7% (active)
20,COc1cc([C@@H]2c3cc4c(cc3C(O[C@@H]3O[C@@H]5CO[C@@H](c6cccs6)OC5[C@H](O)[C@H]3O)C3COC(=O)[C@@H]32)OCO4)cc(OC)c1O (stereo not given in full),-58.9% (active)

row,SMILES,growth
1,COc1ccc(C/C(C)=C(/c2ccc(OCCN3CCCCCC3)cc2)c2ccc(OC(=O)c3ccccc3)cc2)cc1,111%
2,Nc1ccccc1SC(CC(=O)c1ccccc1)c1cccc([N+](=O)[O-])c1 (stereo not given),85.9% and 77.9%
3,COc1ccc(OC)c(NC=O)c1,97%
4,COc1ccc2cc(-c3ccc(NC(C)=O)c(=O)o3)ccc2c1,106%
5,O=C1/C(=C/c2ccc(Cl)c(Cl)c2)CN(C(=O)CCN2CCC(=NO)CC2)C/C1=C\c1ccc(Cl)c(Cl)c1,-72.3% (active)
6,O=C(Nn1c2c(sc1=Nc1ccccc1)C(=O)c1ccccc1C2=O)c1cc2ccc1CCc1ccc(cc1)CC2,105%
7,CN1CCN(Cc2ccc(NC(=O)c3cncc(C#Cc4cncn5ccnc45)c3)cc2C(F)(F)F)CC1,125%
8,CCCCCc1cc[n+](CC(=O)c2ccc(Cl)cc2)cc1,65.9%
9,CN(C)c1ccc(S(=O)(=O)O)cc1,106%
10,C[n+]1c2ccccc2nc2ccc(NCCO)cc21,94%
11,COc1cc(C2CC(c3ccc4c(c3)OCO4)=NN2C(C)=O)cc(OC)c1OC (stereo not given),-26.8% (active)
12,COC(=O)C1(NC(=O)CNC(=O)OCc2ccccc2)CCCC1,96.1%
13,Cc1cc(CC(=O)O)n(C)c1C(=O)c1ccc(Cl)cc1,101%
14,CC(C)=CCCC(C)c1ccc(C)c2c1OCN(CCCCCO)C2 (stereo not given),90%
15,O=[N+]([O-])c1cccc(N=C(Nc2cccc([N+](=O)[O-])c2)c2ccccc2)c1,43.2%
16,COc1ccc(/C=C/c2nnc(/C=C/c3ccc(OC)c(OC)c3)o2)cc1OC,19%
17,Cn1c([N+](=O)[O-])cnc1/C=C1\Oc2cc(Cl)ccc2C1=O,68.7%
18,O=C1c2c(O)cc(O)cc2-c2c(-c3ccc(O)cc3)oc3cc(O)cc1c23,46.4%
19,CC(C)=CCC[C@](C)(O)[C@H]1CC[C@]2(C)[C@@H]1CC[C@@H]1[C@@]3(C)C/C(=C/c4ccco4)C(=O)C(C)(C)[C@@H]3CC[C@]12C,111%
20,O=C(Nc1cn[nH]c1-c1nc2ccc(CN3CCOCC3)cc2[nH]1)NC1CC1,25.5%
